From PubChem BioAssay AID1159580 (chemical genetic matrix, 2015)
The whole screen tested about 5,500 compounds, of which about 2,000 (36%) were called active. Inconclusive results (about 18%) are left out. Cut-off read from the data, not from the text of the source: active = normalized growth mostly below about 0.91 (no sharp cut-off); inconclusive = no clear call, values can overlap the other calls; inactive = mostly above about 0.92. The list shows a part of the results.

Assay: chemical genetic growth profiling, strain panel (AID 1159580);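 note: tested at 20 µM; growth read once vehicle control cultures reached saturation at 30 °C; 1 = growth at the plate median or of vehicle wells; lower values mean less growth of the strain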
Details: S. cerevisiae deletion strains, growth OD

Measured: normalized growth

O=C(Oc1cccc2cccnc12)c1ccccc1
inactive: locus YAL021C, strain ccr4, active compounds read low 0.962 | locus YAL026C, strain drs2, active compounds read low 0.921 | locus YBL061C, strain skt5, active compounds read low 0.951 | locus YBR009C, strain hhf1, active compounds read low 0.956 | locus YBR023C, strain chs3, active compounds read low 0.956 | locus YBR171W, strain sec66, active compounds read low 0.917 | locus YBR231C, strain swc5, active compounds read low 0.995 | locus YBR279W, strain paf1, active compounds read low 0.957 | locus YCL011C, strain gbp2, active compounds read low 0.959 | locus YCL016C, strain dcc1, active compounds read low 0.952 | locus YCL061C, strain MRC1, active compounds read low 0.967 | locus YCL069W, strain vba3, active compounds read low 0.948 | locus YCR088W, strain abp1, active compounds read low 0.936 | locus YDL005C, strain med2, active compounds read low 0.962 | locus YDL040C, strain nat1, active compounds read low 0.951 | locus YDR001C, strain nth1, active compounds read low 0.936 | locus YDR069C, strain doa4, active compounds read low 0.953 | locus YDR159W, strain sac3, active compounds read low 0.971 | locus YDR195W, strain ref2 1.12 | locus YDR297W, strain sur2, active compounds read low 0.937 | locus YDR334W, strain swr1, active compounds read low 0.921 | locus YDR335W, strain msn5, active compounds read low 0.938 | locus YEL003W, strain gim4, active compounds read low 0.94 | locus YEL037C, strain rad23, active compounds read low 0.961 | locus YEL061C, strain CIN8 (second series), active compounds read low 0.943 | locus YER015W, strain faa2, active compounds read low 0.965 | locus YER016W, strain bim1, active compounds read low 0.96 | locus YER111C, strain swi4, active compounds read low 0.955 | locus YER155C, strain BEM2 (second series), active compounds read low 0.89 | locus YFR010W, strain ubp6, active compounds read low 0.951 | locus YGL167C, strain pmr1, active compounds read low 0.927 | locus YGL173C, strain kem1, active compounds read low 0.908 | locus YGL227W, strain vid30, active compounds read low 0.939 | locus YGL240W, strain doc1, active compounds read low 0.93 | locus YGL253W, strain hxk2, active compounds read low 0.969 | locus YHR027C, strain rpn1, active compounds read low 0.929 | locus YHR030C, strain SLT2, active compounds read low 0.955 | locus YHR079C, strain IRE1, active compounds read low 0.955 | locus YHR142W, strain chs7, active compounds read low 0.897 | locus YJL092W, strain hpr5, active compounds read low 0.972 | locus YJL095W, strain BCK1 (second series), active compounds read low 0.955 | locus YJL095W, strain BCK1, active compounds read low 0.916 | locus YJL115W, strain asf1, active compounds read low 0.951 | locus YJL129C, strain trk1, active compounds read low 0.97 | locus YJL154C, strain vps35, active compounds read low 0.939 | locus YJL164C, strain tpk1, active compounds read low 0.957 | locus YJL166W, strain qcr8, active compounds read low 0.955 | locus YJL187C, strain SWE1, active compounds read low 0.951 | locus YJR066W, strain TOR1, active compounds read low 0.92 | locus YKL160W, strain elf1, active compounds read low 0.935 | locus YKR026C, strain gcn3, active compounds read low 0.951 | locus YKR091W, strain srl3, active compounds read low 0.951 | locus YLL001W, strain dnm1, active compounds read low 0.979 | locus YLL041C, strain sdh2, active compounds read low 0.967 | locus YLR027C, strain aat2, active compounds read low 0.95 | locus YLR113W, strain HOG1, active compounds read low 0.915 | locus YLR221C, strain rsa3, active compounds read low 0.958 | locus YLR258W, strain gsy2, active compounds read low 0.955 | locus YLR342W, strain FKS1, active compounds read low 0.962 | locus YLR357W, strain rsc2, active compounds read low 0.992 | locus YLR370C, strain arc18, active compounds read low 0.918 | locus YLR384C, strain iki3, active compounds read low 0.952 | locus YML120C, strain ndi1, active compounds read low 0.934 | locus YMR125W, strain sto1, active compounds read low 0.961 | locus YMR129W, active compounds read low 0.954 | locus YMR205C, strain PFK2, active compounds read low 0.973 | locus YMR231W, strain pep5, active compounds read low 0.969 | locus YNL183C, strain NPR1, active compounds read low 0.908 | locus YNL209W, strain ssb2, active compounds read low 0.946 | locus YNL248C, strain rpa49, active compounds read low 0.944 | locus YNL322C, strain KRE1 (second series), active compounds read low 0.963 | locus YNR049C, strain mso1, active compounds read low 0.944 | locus YOR001W, strain rrp6, active compounds read low 0.95 | locus YOR080W, strain dia2, active compounds read low 0.973 | locus YOR083W, strain WHI5, active compounds read low 0.945 | locus YOR106W, strain vam3, active compounds read low 0.905 | locus YOR231W, strain MKK1, active compounds read low 0.946 | locus YOR265W, strain rbl2, active compounds read low 0.955 | locus YOR290C, strain snf2, active compounds read low 0.945 | locus YPL051W, strain arl3, active compounds read low 0.932 | locus YPL240C, strain hsp82, active compounds read low 0.965 | locus YPL256C, strain CLN2, active compounds read low 0.961
active: locus YAL030W, strain snc1, active compounds read low 0.928 | locus YDR137W, strain rgp1, active compounds read low 0.688 | locus YDR392W, strain spt3, active compounds read low 0.601 | locus YHR013C, strain ard1, active compounds read low 0.623 | locus YLL026W, active compounds read low 0.925 | locus YLR262C, strain YPT6 (second series), active compounds read low 0.776 | locus YLR320W, strain mms22, active compounds read low 0.875 | locus YMR058W, strain fet3, active compounds read low 0.897 | locus YNL071W, strain lat1, active compounds read low 0.875 | locus YOR070C, strain gyp1, active compounds read low 0.0944 | locus YOR270C, strain vph1, active compounds read low 0.414 | locus YPL078C, strain atp4, active compounds read low 0.878 | locus YPL106C, strain sse1, active compounds read low 0.732
